# Experimental data published in PubChem BioAssay (EPA / NIEHS).
# Activity calls are given as the source filed them. The calls were made as follows: active = hit-call score of the fitted dose curve at least 0.9, where 1 is the maximum; inactive = score below 0.9.
# Read-out: UDP glucuronosyltransferase (UGT1A1), UGT1A1 (gene 54658)
# Assay: LTEA_HepaRG_UGT1A1: Life Technologies and Expression Analysis (LTEA) Assay for UDP glucuronosyltransferase (UGT1A1) using HepaRG (AID 2283538)
# Conditions: mRNA level, 48 h; actives raise or lower the signal
# Protocol: LTEA_HepaRG is a cell based, multiplexed-readout assay that uses HepaRG, a human liver cell line, with measurements taken at 48 hours after chemical dosing on a 96-well plate.LTEA_HepaRG_UGT1A1 is one of 102 assay component(s) measured in the LTEA HepaRG cell culture assay. It is a marker of Steatosis/NR mediated metabolism.Data from the assay component LTEA_HepaRG_UGT1A1 was analyzed into 1 endpoint. This assay endpoint, LTEA_HepaRG_UGT1A1, was analyzed with bidirectional fitting relative to DMSO as the negative control and baseline of activity. Using a type of inducible reporter, measures of mRNA induction for gain or loss-of-signal activity can be used to understand regulation of transcription factor activity. To generalize the intended target to other relatable targets, this assay endpoint is annotated to the transferase intended target family, where the subfamily is glucuronosyltransferase.
# A total of 1060 chemcials from the ToxCast library were tested in eight-point concentration-response experiments. Cell culture and cytotoxicity assays were conducted at Thermo Fisher Scientific's Custom Services facility (Madison, WI). A single lot of human HepaRG cells (Thermo Fisher Scientific, Frederick, MD) was used for the cell culture experiments. 96-well format collagen type I coated plates of human HepaRG cells were prepared using established methods. Briefly, cryopreserved HepaRG cells were thawed, plated at a density of approximately 100,000 cells/well in HepaRG Thaw, Plate, and General Purpose media (HPRG770, Thermo Fisher Scientific), and incubated for 48 hours. 0.5% DMSO was selected as vehicle control to balance the requisite need of DMSO in HepaRG cultures to maintain differentiation (for example, baseline metabolism, proportions of hepatocytes vs. cholangiocytes), while enabling further hepatic receptor pathway activation (for example, PXR and CAR) in response to chemical exposure. 48 hours after plating, the culture medium was replaced with HepaRG Serum-Free Incudtion Media. Cells were exposed to each test chemical in duplicate and maintained in CO2 incubators for another 48 hours. Chemical plates were thawed to room temperature and 200x concentrations of treatment groups were prepared. 8-point conentration-reponse curves were made with the highest exposure at 100 uM, followed by half-log dilutions, all in 0.5% DMSO. Each test plate contained variouse controls, induction positive controls (1mM phenobarbital), cytotoxicity positive controls ([…] aflatoxin B1), vehicle controls (0.5% DMSO), and total lysis controls (0.5% DMSO). Cell morphology images were taken using an Essen IncuCyte FLR automated microscope, with six 96-well plates imaged in about 24 minutes. Images were captured and exported and JPEG files. Spent culture media was transfered to black-well plates for the LDH assay, and remaining media was sorted at -80 C for later use. Cells were treated with RLT buffer and frozen until shipped for gene expression analysis. Total RNA was isolated from the cell suspension in 75 uL of Buffer RLT (Qiagen, Germantown, MD 20874) by Quintiles/Expression Analysis (Durham, NC) using a custom isolation procedure. Total RNA from each plate well was transferred to a preamplification plate. Fluidigm's 96.96 Dynamic ArrayTM (Fluidigm, Amsterdam, the Netherlands) technology was used for gene expression analyses by quantitative reverse transcription polymerase chain reaction (qRT-PCR, performed by Quintiles/Expression Analysis, Durham, NC)89. Standard TaqManTM Assays (Applied Biosystems/ThermoFisher Scientific, Foster City, CA) were used to assess the expression of 93 genes selected based on their selectivity and sensitivity to important hepatic receptors known to be modulated by environmental chemicals; importance in human hepatocyte functionality; and hepatotoxicity. […]
SMILES,outcome,AC50
CCOC(=O)CCC(=O)OCC,inactive,
O=C(O)CCCCC(=O)O,inactive,
FC(F)(F)C(F)(F)C(F)(F)C(F)(F)C(F)(F)C(F)(F)CCI,inactive,
NS(=O)(=O)c1cc2c(cc1Cl)NCNS2(=O)=O,inactive,
Cc1cccc(C)c1O,inactive,
COc1cc(-c2nc(NC(=O)c3cc4cc(C)cc(C)c4n3CC(=O)O)sc2CCC2CCCCC2)c(OC)cc1Cl,,7.32 µM (active)
O=c1[nH]cc(F)c(=O)[nH]1,inactive,
CC=Cc1ccc(O)c(OC)c1,inactive,
Nc1ccc(S(=O)(=O)c2ccc(N)cc2)cc1,inactive,
CCCCCCCCCCO,inactive,
CCCCc1ccc2c(n1)[C@@H](c1ccc(OC)cc1C[C@H](C)C(=O)O)[C@H](C(=O)O)[C@H]2c1ccc2c(c1)OCO2,inactive,
NC(=O)Cn1c(=O)cc(CCN2CCN(c3nccc4sccc34)CC2)c2ccc(F)cc21,,12.6 µM (active)
CN1CCCC1=O,inactive,
CCCCCCCC=O,inactive,
CC(C)c1ccc(C(=O)N=C(N)N)cc1S(C)(=O)=O,,10.2 µM (active)
CC(=O)OCCOCCOCCOC(C)=O,inactive,
Cc1c(C(=O)O)c(O)cc2c1C(=O)c1c(O)c([C@@H]3O[C@H](CO)[C@@H](O)[C@H](O)[C@H]3O)c(O)c(O)c1C2=O,inactive,
CC(=O)OC/C=C(\C)CCC=C(C)C,inactive,
CC(=O)C(C)=CC1C(C)=CCCC1(C)C (stereo not given),inactive,
Cc1cccc(Nc2cc(Cl)nc(SCC(=O)O)n2)c1C,,50 µM (active)

SMILES,outcome,AC50
CCCCCCCCCCCC(=O)OC,inactive,
Cc1ccccc1Cl,inactive,
C[Si]1(C)O[Si](C)(C)O[Si](C)(C)O[Si](C)(C)O1,inactive,
Cc1cccc([N+](=O)[O-])c1C,inactive,
CC1=C(/C=C/C(C)=C/C=C/C(C)=C/CO)C(C)(C)CCC1,,41.5 µM (active)
CCCCOC(=O)CCCCCCCCC(=O)OCCCC,inactive,
Clc1cc(Cl)c(Cl)cc1Cl,inactive,
Cc1cc(=O)[nH]c(=S)[nH]1,inactive,
Oc1ccc2c(c1)OC[C@@H](N1CCC(O)(c3ccc(F)cc3)CC1)[C@H]2O,inactive,
Oc1ccc2ccccc2c1N=Nc1ccccc1,,0.811 µM (active)
O=c1c(O)c(-c2ccc(O)c(O)c2)oc2cc(O)cc(O)c12,,0.322 µM (active)
COc1ccc(S(=O)(=O)N2C(=O)[C@@](c3ccccc3OC)(N3C[C@H](O)C[C@H]3C(=O)N(C)C)c3cc(Cl)ccc32)c(OC)c1,,34.8 µM (active)
CCCCC(CC)COC(=O)CC(C(=O)OCC(CC)CCCC)S(=O)(=O)O (stereo not given),,13.3 µM (active)
CCCCN(CCCC)CCCC,inactive,
O=C(N[C@@H](Cc1ccccc1)[C@@H](O)C(=O)N1C[C@@H](O)[C@@H](O)C1)c1cc2cc(Cl)ccc2[nH]1,inactive,
COCCOCCOC,,3.2 µM (active)
Cc1nc(C)nc(N2C[C@@H](C)N(c3ccnc([C@@H](C)O)n3)[C@@H](C)C2)n1,inactive,
OC[C@@H](O)[C@@H](O)[C@H](O)[C@H](O)CO,inactive,
CCOc1ccc2c(c1)C(C)=CC(C)(C)N2,,1.61 µM (active)
CCCCCCC(=O)OCC,inactive,
